# Hits are enriched below; roughly 1.3% of the tested compounds scored in any of these assays.
# Cardiac RTF inh – cardiac RTF calcium desensitization. IANBD-labeled cardiac RTF, Ca2+ fluorescence. inhibition, % at 7.15 µM. 340,000 compounds, 0.12% hits. AID 493244;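 active = inhibition above the mean inhibition of all tested compounds plus 3 SD, cut at about 17% in these data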;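 also: assay run at fixed EC70 calcium of 1.6 mM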
# E coli Lon inh – inhibits E. coli Lon protease; P0A9M0; purified E. coli Lon protease, fluorescence polarization; inhibition, % at 7.94 µM; 360,000 compounds, 0.42% hits; AID 602123; in the data active = inhibition above about 13%, passing the limit was not always enough;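 also: 0% = enzyme with probe and DMSO and 100% = no enzyme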
# LANA-H2B inh – blocks KSHV LANA binding to histone H2A/H2B | cell-free LANA-H2A/H2B peptide, fluorescence polarization | inhibition, % (concentration not given with the values) | 320,000 compounds, 0.6% hits; in the data active = inhibition mostly above about 10%, no sharp cut-off; inactive = mostly below about 6.7%
# Keap1-Nrf2 PPI – inhibitors of human Keap1-Nrf2 protein-protein interaction; Keap1 Kelch-Nrf2 peptide fluorescence polarization, 1536-well; Q14145; 340,000 compounds, 0.15% hits; inhibition, % at 9.4 µM; in the data active = inhibition above about 12%;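 also: human Keap1 Kelch domain with fluorescein labeled Nrf2 9mer peptide probe; 0% = neutral control wells and 100% = peptide positive control; higher means more block of Keap1 binding to Nrf2 peptide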
# RTF Ca sens act – cardiac RTF calcium sensitization | 340,000 compounds, 0.24% hits | activation, % at 7.2 µM | IANBD-labeled TnC RTF fluorescence at EC20 calcium; 0% EC20 calcium, 100% full calcium;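 active = activation above the mean over all tested compounds plus 3 SD, cut at about 30% in these data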;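 also: rise in fluorescence read as greater calcium sensitivity of cardiac thin filaments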
# LANA DNA inh – KSHV C-LANA DNA binding inhibition | MBP-C-LANA/FAM-LBS DNA binding, fluorescence polarization | 340,000 compounds, 0.078% hits | inhibition, % at 9 µM;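 active = highest replicate inhibition at or above 60% at 9 µM, even if other replicates fall short; inactive = all replicates below 60% inhibition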;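 also: 0% = neutral control wells and 100% = 4 µM acridine orange control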
# * = called active by the depositor; i = inactive; . = no result given; + = active, no number.
SMILES,Cardiac RTF inh,E coli Lon inh,LANA-H2B inh,Keap1-Nrf2 PPI,RTF Ca sens act,LANA DNA inh
Cc1ccc(S(=O)(=O)N2[C@@H](c3ccc(Br)cc3)C(C(=O)O)=C[C@H]2C(C)(C)C)cc1,3.2,-3.2,i,0.6,-5.3,1.3
CCOc1ccc(C(=O)Nc2ccc(N3CCN(C(C)=O)CC3)cc2)cc1[N+](=O)[O-],-45.5,4.5,18.2*,-3.8,-1.2,0.8
CC(=O)c1ccccc1NC(=O)COC(=O)Cc1cccc(C(F)(F)F)c1,-2.1,0.0,3.0,2.4,4.6,-2.4
O=C(C1CCN(S(=O)(=O)c2cnc[nH]2)CC1)N1CCN(c2ncccn2)CC1,0.0,9.5,17.2*,-3.6,2.7,-1.8
CC(C)CCNC(=O)C(=O)Nc1ccccc1,3.0,-3.3,-5.6,-5.1,-0.3,2.0
CC(=O)OC1CCC2C3CCc4cc(OP(=O)(N5CC5)N5CC5)ccc4C3CCC12C (stereo unspecified),.,0.1,.,.,.,.
COc1cccc(NC(=O)CN(C)C(=O)c2cc3c(s2)CCCCC3)c1,-4.1,-5.3,-0.1,0.7,-2.0,-0.8
Cc1ccc(/C=C2\SC(=S)N(/N=C/c3cc([N+](=O)[O-])ccc3O)C2=O)o1,3.1,-2.1,4.6,8.7,-3.3,73.6*
COc1ccc(OC)c(/C=c2\sc3nc(-c4cccs4)nn3c2=O)c1,-2.1,11.0,-2.2,10.5,50.0*,23.6
COc1ccc(OCc2cc(C(=O)N3CCN(CC4CC4)CC3)no2)c(Cl)c1,-4.9,7.3,25.7*,-2.9,1.1,0.9
CN1C2CCC1/C(=C/c1cccn1C)C(=O)/C2=C\c1cccn1C,-289.7,-148.5,-131.8,-262.1,367.2*,-77.7
N=C1/C(=C\c2coc3ccccc3c2=O)C(=O)N=C2SC=CN12,-125.2,-152.0,9.2,-18.3,80.7*,14.4
O=[N+]([O-])c1ccc(N2N=C(c3ccccc3)CC2c2ccccc2O)cc1 (stereo unspecified),-53.2,-221.6,-2.4,-7.9,46.6*,-1.2
Cc1ccc(CNc2ccc3c(c2)OCO3)cc1,-61.1,23.5*,-0.7,5.3,38.9*,9.5
Cc1ccc(C(=O)NCC(=O)N(C)CC(=O)Nc2c(Cl)cccc2Cl)s1,-7.4,-11.2,-3.1,0.8,-2.2,-1.9
CCOC(=O)c1ccc2nc(C)c(CCC(C)=O)c(Cl)c2c1,2.8,19.6*,-0.2,-6.0,-7.8,0.4
COc1ccc(/C=C(\C#N)c2nc3ccccc3[nH]2)cc1O,-1.1,-2.7,.,-3.0,-5.6,-1.1
Cc1cc(=O)oc2cc(OCC(=O)N/N=C/c3cc([N+](=O)[O-])ccc3O)ccc12,-15.5,-9.3,+,-2.7,-6.2,-0.4
O=C(/C=C/c1ccccc1)Nc1ncn[nH]1,4.0,-7.8,14.4*,-6.4,3.4,-3.3
CC(C)(C)C1CCN2CCCC(c3ccc([N+](=O)[O-])cc3)(C1)C21OCCO1 (stereo unspecified),.,3.5,.,.,.,.
CS(=O)(=O)N1CCN(C(=O)c2cc(-c3ccccc3)nc3ccccc23)CC1,-13.5,-7.4,9.7*,0.6,-7.7,-0.6
CN(C)CCOC(c1ccccc1)c1ccccc1,i,.,6.6,.,i,.
CC1=CC2=NC(=O)/C(=C/c3coc4ccc(Cl)cc4c3=O)C(=N)N2O1,-71.9,-299.8,-16.3,-61.5,58.3*,-9.1
Cc1ccc(N2C(=O)[C@@H]3[C@H](C2=O)C2CCCN2[C@@H]3C(=O)c2ccccc2)cc1 (stereo partly specified),-22.8,21.6,1.7,-1.9,31.3*,10.2
NC(c1ccccc1)c1csc(Nc2ccc(C(=O)NCCCO)cn2)n1 (stereo unspecified),.,11.8,.,.,.,.
SMILES,Cardiac RTF inh,E coli Lon inh,LANA-H2B inh,Keap1-Nrf2 PPI,RTF Ca sens act,LANA DNA inh
CN(C)c1nc2c(c(=O)[nH]c(=O)n2C)n1CCCc1ccccc1,-12.6,-7.1,-1.5,3.5,-6.1,0.5
Cc1ccc(Cc2c(-c3ccc(C)cc3)nc3c(Cl)cc(C(F)(F)F)cn23)cc1,.,0.6,.,.,.,.
COc1ccc(Cl)cc1C(=O)NNC(=O)CNC(=O)c1ccc(C)s1,4.7,-5.5,2.9,-6.7,-3.0,-0.8
O=C(N/N=C/c1ccc(O)c(O)c1O)/C(=C/c1ccc([N+](=O)[O-])cc1)NC(=O)c1ccccc1,3.1,26.8*,1.1,-5.2,-7.6,0.1
Cn1c(SCc2ccccn2)nnc1-c1ccccc1,-6.8,-1.5,7.8,-0.1,-0.2,-0.2
Cc1ccsc1C(=O)N1CCN(S(=O)(=O)c2cccs2)CC1,-9.8,3.8,149.2*,-6.0,-1.7,-0.6
COc1cc(CN2CCC(Cc3ccccc3)CC2)cc(OC)c1OC,-0.5,2.4,0.9,0.9,-6.9,0.9
C[C@@H]1C=C(C(=O)NCc2nc3ccccc3[nH]2)O[C@H](OCCCCO)C1,-7.0,-2.1,2.6,-3.7,-0.2,-3.3
CN(C)c1ccc(O)c2c1CC1CC3[C@@H](N(C)C)C(=O)C(C(N)=O)=C(O)[C@]3(O)C(=O)C1=C2O (stereo partly specified),8.2,-6.0,-0.1,4.6,-1.5,76.7*
Cc1ccc(NC2=C([N+](=O)[O-])CS(=O)(=O)C2)cc1,-1.4,-2.5,27.9*,-2.8,-0.3,0.3
Cc1c(/C=N/NC(=O)c2cccnc2)c2ccccc2n1Cc1ccccc1,.,-9.2,11.8*,1.6,.,1.3
Cc1cc(OCC(=O)NC2CC2)c2c(C)cc(=O)oc2c1,-3.7,3.0,12.7*,1.7,-4.9,0.0
COc1ccc(NC(=O)CSCC(=O)Oc2c(OC)cccc2OC)cc1,-9.0,-13.9,4.3,-1.5,-1.9,0.3
CCOC(=O)C1C(=O)C=C(c2ccc([N+](=O)[O-])cc2)CC1c1ccccc1 (stereo unspecified),3.2,2.5,-0.7,-1.8,-0.3,-0.4
CCN(CC)c1ccc2c(-c3ccc(S(=O)(=O)O)cc3S(=O)(=O)[O-])c3ccc(=[N+](CC)CC)cc-3oc2c1,-335.7,+,149.8*,82.3*,247.7*,120.7*
Cc1nn(Cc2ccc(F)cc2)c(C)c1NC(=O)c1cc(-c2ccco2)on1,-0.3,-8.3,13.4*,0.6,4.2,-1.7
COc1ccc2c(c1)C(=O)Cc1ccccc1O2,-2.5,-0.7,17.4*,-5.2,2.7,-0.1
Cc1[nH]nc(SCC(=O)NCCc2ccccc2)c1[N+](=O)[O-],-21.5,2.0,12.3*,-2.0,-0.5,-0.4
Cc1ccccc1NC(=O)Cc1nc(COC(=O)CCC(=O)c2ccccc2)cs1,-13.9,-2.0,104.4*,7.8,-1.9,4.5
O=C(CCCN1C(=O)c2cccc3cccc(c23)C1=O)N1CCN(c2ccccc2O)CC1,-16.0,13.1,0.4,-3.9,1.4,-0.8
O=C(NCc1ccccc1)c1ccccc1C(=O)c1ncc[nH]1,0.6,-2.3,-1.4,-4.2,1.0,-1.0
CCOc1ccc2nc3cc(NCc4ccc(OC)cc4)ccc3c(N)c2c1,-81.1,-25.4,-6.5,-0.6,76.2*,1.6

# Screening results deposited in PubChem by several laboratories.
